Hit rate of the full screen: of about 50,000 compounds, about 800 (1.6%) showed an effect of 50% or more. Shown is part of a subset that was picked to be rich in strong results.

The target of the test is Bcl-2-like protein 10 (Homo sapiens) (UniProt Q9HD36). The test is described as follows: Phenotype converters, Bcl-B/TR3 peptide binding displacement, primary biochemical FP (AID 1240).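 Note: 0% = Bcl-B with tracer peptide and DMSO and 100% = tracer peptide lacking Bcl-B.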 The following applies: GST-Bcl-B / FITC-TR3 peptide fluorescence polarization; stronger effect = higher value; compound at 3.75 mg/L.
Chain of Bcl-2-like protein 10 (Homo sapiens) (Q9HD36 whole entry, looked up): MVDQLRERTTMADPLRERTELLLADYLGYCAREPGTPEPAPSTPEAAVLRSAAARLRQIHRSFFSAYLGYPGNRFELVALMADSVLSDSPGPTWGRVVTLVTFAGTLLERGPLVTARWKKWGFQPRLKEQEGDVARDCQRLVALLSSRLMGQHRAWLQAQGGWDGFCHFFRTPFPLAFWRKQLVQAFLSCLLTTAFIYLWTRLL
In the case of `Cc1ccccc1NC(=O)c1cc(-c2ccccc2)nc2c(Cl)cccc12`, the displacement was -13.6%.
As for `Nc1cc(-c2ccc(Br)cc2)nn1Cc1ccc(Cl)cc1`, the displacement is -1.3%.
As for `CCOC(=O)/C(C#N)=C/c1ccc(OCc2c(C)no[n+]2[O-])cc1`, the displacement was -1.9%.
With `COc1ccc(C2/C(=C(\O)c3ccc(C)cc3)C(=O)C(=O)N2c2nncs2)cc1` (centres undefined), the displacement is 13.6%.
Take `N#C/C(=C/c1ccc(Cl)cc1)C(=O)Nc1cccc(Br)c1`: the displacement was determined as -9.8%.
On to `Cc1ccc(-c2nc(-c3cccnc3)no2)cc1[N+](=O)[O-]`, for which the displacement is 21.4%.
Consider `Cc1nnc(SCC(=O)Nc2ccc3c(c2)oc2ccccc23)s1`, for which the displacement is -8.5%.
The value for `Cc1c(N2C(=O)/C(=C/c3cccs3)SC2=S)c(=O)n(-c2ccccc2)n1C` was 8.6%; that for `CC(=O)N(C)c1ccc(NC(=O)c2ccccc2[N+](=O)[O-])cc1` was -4%.
As to `COc1cc(OC)c(C(=O)N2CC(=O)Nc3ccccc32)c(OC)c1`, the displacement was 4.9%.
Then `O=C1/C(=C/C=C/c2ccccc2)SC(=S)N1Cc1ccco1`, with 99.7%.
As for `COc1ccc(-n2nc3cc(C)c(NC(=O)c4ccco4)cc3n2)cc1`, the displacement is 5.1%.
On to `COc1cc(OC)cc(-c2nc3ccc(C)cc3c(=O)o2)c1`, for which the displacement was -17.8%.
For the molecule `CCCOc1c(I)cc(I)cc1/C=C(/C#N)c1nc2ccc(C)cc2[nH]1`, the displacement stood at -4.9%.
For `COC(=O)C1=C(C)N(c2ccc(C)cc2)/C(=C\c2ccc(OCC(=O)Nc3ccccc3Cl)cc2)C1=O`, the displacement is 7.6%.
Consider `CC(=O)NC1=NC(=O)/C(=C\c2ccc(-c3ccc(Cl)c(C(=O)O)c3)o2)S1`, for which the displacement amounted to -115%.
The value for `C=CCNC(=O)c1ccc(OCc2ccccc2)cc1` was 10.2%; that for `Cc1c(NC(=S)NC(=O)c2ccco2)cccc1-c1nc2ncccc2o1` was 9.2%; that for `CC(=O)NC1=NC(=O)/C(=C\c2ccc(Cl)cc2)S1` was 133%.
As for `COC(=O)c1ccc(C2C(C(=O)OC(C)C)=C(C)N=C3SCCC(=O)N32)cc1` (centres undefined), the displacement was determined as 11.3%.
For the molecule `COc1ccc(N=Cc2c(O)n(-c3cc(OC)ccc3OC)c(=O)[nH]c2=O)cc1`, the displacement turned out to be 103%.
With `Cc1cc(/C=C2\C(=O)NC(=S)N(c3cccc(Cl)c3Cl)C2=O)c(C)n1C`, the displacement is 0.8%.
For `COn1c(=O)c(-c2ccccc2)[n+]([O-])c2ccccc21`, the displacement was 15.9%.
Turning to `N/C(=N/S(=O)(=O)c1ccc(Br)cc1)c1ccccc1`, the displacement stood at 8.5%.
Regarding `O=[N+]([O-])c1cccc(Cl)c1N1CCOCC1`, the displacement was determined as 3.9%.
Take `C/C(=N\N=C1\NC(=O)C(CC(=O)Nc2ccccc2C(F)(F)F)S1)c1ccco1` (centres undefined): the displacement came to -7.9%.
Take `Cc1ccc(/C=C/C(=O)Nc2cccc([N+](=O)[O-])c2)o1`: the displacement amounted to 10.1%.
On to `Cc1ccc(S(=O)(=O)N2CCCCCC2)cc1`, for which the displacement is -12.9%.
With `Cc1ccc(/C=C2\SC(=S)N(c3ccc(C)c(C)c3)C2=O)o1`, the displacement was 14.9%.
Turning to `O=C(NC1C2CC3CC(C2)CC1C3)c1ccccc1F` (centres undefined), the displacement was 4.9%.
The value for `O=C1NC(=O)N(c2ccccc2)C(=O)/C1=C\c1ccc(Cl)cc1` was 1.4%.
Turning to `c1cc2c(cc1NC1CCCCC1)OCO2`, the displacement was 130%.
The value for `CC1CC(C)CN(C(=O)c2ccc(Cl)cc2Cl)C1` (centres undefined) was -3.8%; that for `COc1ccc(-c2ccc(/C=C3/C(=O)NC(=O)N(c4ccc(C)cc4)C3=O)o2)c([N+](=O)[O-])c1` was 83.5%; that for `O=C(O)CCCCCN1C(=O)C(=O)/C(=C(/O)c2ccccc2)C1c1ccc([N+](=O)[O-])cc1` (centres undefined) was -3.9%.
As to `COc1ccc2c(c1)C1C=CCC1C(c1ccc([N+](=O)[O-])cc1)N2` (centres undefined), the displacement is -0.8%.
Consider `O=C(Nc1cccc(Br)c1)c1ccc([N+](=O)[O-])cc1`, for which the displacement was found to be 12.7%.
The value for `COc1ccc(-n2nnnc2C(Cl)(Cl)c2nnnn2-c2ccc(OC)cc2)cc1` was 5.8%; that for `O=C(O)c1cccc2c1NC(c1ccc(Cl)cc1)C1CC=CC21` (centres undefined) was 148%.
As to `Cc1ccc(N2C(=O)NC(=O)/C(=C\c3ccc(C)s3)C2=O)cc1`, the displacement was 13.4%.
With `COc1cc(/C=C2\SC(=S)N(CC(=O)O)C2=O)cc(OC)c1OC`, the displacement is -4%.
As for `CCOC(=O)c1ccccc1NC(=O)CN(c1ccc(Br)cc1)S(C)(=O)=O`, the displacement was -5%.
Consider `COc1cc(C(=O)Nc2ccc(Br)cc2C(=O)c2cc(OC)c(OC)c(OC)c2)cc(OC)c1OC`, for which the displacement is 22.3%.
In the case of `CCc1ccc2oc(-c3cccc(NC(=O)c4ccc5c(c4)OCCO5)c3)nc2c1`, the displacement is 0.9%.
In the case of `CC(C)COc1ccc(C(=O)Nc2ccc(Cl)cc2)cc1`, the displacement is 13.1%.
Then `Cc1ccccc1/C=C1/SC(=Nc2ccc(F)cc2)NC1=O`, with 7.8%.
For `CCC(=O)NC(Nc1ccc(OC)cc1)(C(F)(F)F)C(F)(F)F`, the displacement came out at -2.7%.
As to `O=C(O)c1cccc(-c2ccc(C=C3C(=O)c4ccccc4C3=O)o2)c1`, the displacement worked out at -2.7%.
The value for `Cc1cc(C(=O)NC2CCSC2=O)ccc1[N+](=O)[O-]` (centres undefined) was -2.7%; that for `CN(C)/C=C/C=C1C(=O)OC(C)(C)OC1=O` was 0.3%.
Turning to `CN(C)c1ccc(/C=C/c2nc3ccccc3c(=O)n2-c2cccc3ccccc23)cc1`, the displacement came out at 105%.
The value for `Cc1ccc(NC(=O)c2cc3cc([N+](=O)[O-])ccc3oc2=O)cc1` was 13.5%; that for `O=C(N/N=C/c1cccnc1)c1cc(-c2ccc3ccccc3c2)n[nH]1` was -3.8%.
Take `N#C/C(=C/c1ccc(-c2ccc(S(N)(=O)=O)cc2)o1)C(=O)Nc1ccccc1`: the displacement came to -0.4%.
The value for `Nc1nc(SCc2ccc(Cl)cc2)nc2sc3c(c12)CCN(Cc1ccccc1)C3` was 16.8%.
As to `CCOc1ccc(C2C(C(=O)/C=C/c3ccccc3)=C(O)C(=O)N2CCCCCC(=O)O)cc1` (centres undefined), the displacement was -1%.
For the molecule `CC(=O)N=c1cccc(NC(C)=O)n1O`, the displacement was found to be 5.8%.
Consider `Cc1ccc(C(=O)N2CCC(Cc3ccccc3)CC2)o1`, for which the displacement is 6.7%.
As to `COc1ccccc1C/C(N)=N/OC(=O)COc1ccc2ccccc2c1`, the displacement was 5.6%.
As to `CSc1ccccc1NC(=O)CSc1nc2ccccc2o1`, the displacement is 18.9%.
Then `CCOC(=O)C1=C(c2ccccc2)N=c2s/c(=C\c3cccnc3)c(=O)n2C1c1cccc(OC)c1OC` (centres undefined), with 5.1%.
Turning to `O=C1NC(=Nc2cccnc2)S/C1=C\c1cccc(F)c1`, the displacement stood at 146%.
As to `O=C1NC(=O)N(c2ccc(Br)cc2)C(=O)/C1=C/c1ccco1`, the displacement is 30.1%.
Take `CCOC(=O)c1ccc2c3c(onc13)-c1ccccc1C2=O`: the displacement was 120%.
For the molecule `O=C(NC(NC(=S)Nc1cccc2ccccc12)C(Cl)(Cl)Cl)c1ccccc1` (centres undefined), the displacement came out at 18.6%.
Take `O=C(CSc1nc2ccccc2s1)Nc1ccccc1`: the displacement is 7.4%.
Then `CC(=O)OC1(C#CCl)CCCCC1`, with -8.7%.
Then `O=C1NC(=O)/C(=C\c2ccc(Oc3ccc(C(F)(F)F)cc3[N+](=O)[O-])c(Cl)c2)S1`, with 5.5%; and `COc1ccc(-c2ccc(-c3nnc(-c4cccc(C)c4)o3)cc2)cc1`, with -5.4%.
For the molecule `N#C/C(=C/c1c[nH]c2ccccc12)C(=O)Nc1cccc(Br)c1`, the displacement came out at 90.7%.
`O=C(/C=C/c1ccc(-c2ccc(Cl)cc2Cl)o1)Nc1ccc(N2CCOCC2)cc1`: the displacement turned out to be 83%.
With `COc1cc(OC)c(OC)cc1/C=C/c1cc(C(F)(F)F)[nH]c(=O)n1`, the displacement was 7.5%.
With `O=C(Cc1ccccc1)Nc1ccc(Cl)c(-c2nc3cc(Cl)ccc3o2)c1`, the displacement was -37.9%.
`O=C1C(=O)N(c2cccc(Br)c2)C(c2ccccc2)/C1=C(/O)c1ccccc1` (centres undefined): the displacement was 12%.
In the case of `COc1ccc(C2=CC(c3cccs3)C=C(c3ccc(OC)cc3)O2)cc1`, the displacement is 162%.
Consider `CCOc1cc(C(=S)N2CCOCC2)cc(Br)c1OC(=O)c1ccc(Cl)cc1Cl`, for which the displacement is 14.1%.
`Cc1ccc(/C=C(/C#N)c2nc3ccc(C)cc3[nH]2)cc1`: the displacement turned out to be 4.5%.
For `N#C/C(=C/c1cc([N+](=O)[O-])ccc1Cl)C(=O)Nc1cccc(Br)c1`, the displacement turned out to be -3.3%.
Then `Cc1cc(/C=C2\C(=O)NC(=O)N(c3ccc4c(c3)OCO4)C2=O)c(C)n1-c1cccc([N+](=O)[O-])c1`, with 52.7%; and `Cc1ccc(-c2nc3cc(Cl)ccc3o2)cc1NC(=O)c1ccc2ccccc2c1`, with 128%; and `COc1ccc(Br)cc1/C=C\C(=O)Nc1ccc([N+](=O)[O-])cc1OC`, with 4.8%.
The value for `CCOC(=O)C1=C(C)N=c2s/c(=C\c3ccc(OC)c(O)c3)c(=O)n2C1c1ccc(Cl)cc1` (centres undefined) was -5.3%.
As to `O=C(/C=C\Nc1ccc2c(c1)OCO2)c1ccc(F)cc1`, the displacement is -2.4%.
Take `Cc1cccc(N2C(=O)c3cccc4c(N5CCOCC5)ccc(c34)C2=O)c1`: the displacement is 154%.
On to `CC(=O)Nc1ccc(S(=O)(=O)NC(=O)C23CC4CC(CC(C4)C2)C3)cc1`, for which the displacement is 0.8%.
As to `O=C1N/C(=N\N=C\c2ccccc2F)SC1Cc1ccccc1[N+](=O)[O-]` (centres undefined), the displacement was 7.3%.
Take `O=C1CCCC2=C1C(c1ccc([N+](=O)[O-])cc1)C1=C(CCCC1=O)N2c1ccc(Cl)cc1`: the displacement amounted to 17.8%.
Regarding `Cc1cccnc1NC(=O)Nc1ccc(F)cc1`, the displacement was 0.2%.
The value for `Clc1ccc(-c2ccc(/C=C\c3nc4ccccc4o3)o2)cc1` was 95.3%; that for `O=S1(=O)CCC(NC(=S)N/N=C/c2cccc3ccccc23)C1` (centres undefined) was 5.1%.
Then `CCOC(=O)C(CCOCCOc1c(C)cc(Cl)cc1C)C(=O)OCC`, with -9.7%; and `O=C(NCC1CCCO1)c1ccc(C2SCC(=O)N2Cc2ccccc2)cc1` (centres undefined), with -12.3%; and `O=c1[nH]c(=O)n(Cc2ccc(F)cc2)c(O)c1/C=C1/C=CC=N1`, with 32%.
As to `COc1ccc(C=C2C(=O)c3ccccc3C2=O)c(O)c1`, the displacement amounted to 18.4%.
Then `C=CCc1ccccc1OCCn1cc(/C=C2/SC(=S)N(CC)C2=O)c2ccccc21`, with 11.6%.
As to `COc1ccc(N2Cc3ccc(C(=O)NN)cc3C2)cc1`, the displacement came to -29.2%.
Then `CCCCOc1ccc(/C=C2\SC(=S)N(CCC(=O)OC)C2=O)cc1OC`, with 54.1%.
For `O=C1/C(=C/c2ccc(-c3ccc([N+](=O)[O-])cc3)o2)SC(=S)N1Cc1ccccc1`, the displacement came to 9.4%.
As for `O=c1[nH]c(O)c(C=Nc2ccc(F)c(F)c2)c(=O)[nH]1`, the displacement amounted to 166%.
Consider `COc1cccc(OCCCCS)c1`, for which the displacement was 10%.
In the case of `CCOc1ccc(N2C(=O)NC(=O)/C(=C\c3ccc(-c4ccccc4C(=O)O)o3)C2=O)cc1`, the displacement is 14.1%.
Then `COCCNC(=O)c1nn2c(C(F)(F)F)cc(-c3ccc(OC)c(OC)c3)nc2c1Cl`, with 155%; and `O=c1c2c(nc3cc(-c4ccccc4)[nH]n13)CCS2`, with -12.6%.
On to `COc1ccc(N2C(=O)/C(=C/c3cn(Cc4ccccc4)c4ccccc34)C(=O)NC2=S)cc1`, for which the displacement is 25%.

For the origin of these results see PubChem BioAssay AID1240 (Sanford-Burnham Center for Chemical Genomics, 2008).
